# PubChem BioAssay (NCI)
# About 83,000 compounds went through this panel and 20% of them were active in at least one assay; those are over-represented in the sample as a whole.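 A percent growth of 40 corresponds to 60% growth inhibition; 0 means no net growth; -100 means all cells died. Active threshold: below 10.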 Active and inactive are the calls of the source.
# System: SK-MEL-2 melanoma
# Assay: NCI-60 one-dose screen, 48 h (100 = growth as untreated, 0 = no growth, -100 = all killed)
# Conditions: 10 µM unless noted
row,SMILES,growth
1,NC(=O)N1CCOCC1,105% (inactive)
2,N#Cc1ccc(OC(=O)Nc2c(Cl)cc(Cl)cc2Cl)cc1,118% (inactive)
3,CCOC(=O)/C(C)=C\c1ccc(OC)c(OC)c1,112% (inactive)
4,O=S(Cc1ccccc1)/C(=C/NC(=S)Nc1ccccc1)c1ccccc1 (centres undefined),104% (inactive)
5,C/C(=N\O)c1ccccn1,94.9% (inactive)
6,CC(C)NC(=O)OCc1c(COC(=O)NC(C)C)c(-c2ccc(Cl)cc2)n2c1CCC2,94.4% (inactive)
7,CC(=O)NNC(=S)/N=C\C(C(=O)c1ccccc1)=C(/O)c1ccccc1,110% (inactive)
8,C=CCS(C)(=O)=O,100% (inactive)
9,O=C(NCc1ccccc1)c1cccc([N+](=O)[O-])c1,104% (inactive)
10,c1ccc(-c2ccc3ccccc3c2)cc1,76.6% (inactive)
11,Cc1ccccc1NC(=O)Oc1ccc(Cl)cc1C(=O)c1ccccc1,92.6% (inactive)
12,CCC(C)c1c(N)n(S(=O)(=O)c2ccc(C)cc2)oc1=O (centres undefined),107% (inactive)
13,O=Cc1c(O)c2ccccc2[nH]c1=O,106% (inactive)
14,COC(=O)c1ccccc1C(=O)c1c(C)cc(C)cc1C,94% (inactive)
15,N=C(N)c1nn(C2OC(CO)C(O)C2O)c2nc[nH]c(=O)c12 (centres undefined),-23% (active)
16,COc1cccc(C(=O)O)c1OC,99.3% (inactive)
17,O=C(O)c1cc(I)ccc1O,107% (inactive)
18,CC(=O)NNC(=S)N/C=C/c1c(C)ccc([N+](=O)[O-])c1[N+](=O)[O-],92.3% (inactive)
19,NNc1ncnc2c1ncn2C1OC(CO)C(O)C1O (centres undefined),73.5% (inactive)

row,SMILES,growth
1,C=CCNC(=S)N/C=C(/C(=O)c1ccccc1)c1ccccc1,120% (inactive)
2,Cc1ccc(C2CCCCC2)cc1Br,99% (inactive)
3,OCCc1ccc(Cl)cc1,99.3% (inactive)
4,C/C(O)=C(/C=N/C(=S)Nc1ccccc1)C(=O)Nc1ccccc1C,114% (inactive)
5,CC1(C)OC(=O)CC1=O,90.9% (inactive)
6,CN(C)CCOC(=O)Nc1ccc(Cc2ccc(NC(=O)OCCN(C)C)cc2)cc1,101% [100 µM] (inactive)
7,O=c1nc(Nc2cccc(Cl)c2)oc2cc(Cl)oc(=O)c12,-14.9% (active)
8,OCCNc1ccccc1,103% (inactive)
9,O=C(Oc1ccccc1Cl)c1ccc(Cl)cc1Cl,109% (inactive)
10,COc1cc(OC)c2cc(C(=O)c3ccc(C#N)cc3)c(=O)oc2c1,103% (inactive)
11,CC(C)C1CCC(C)C(O)C1 (centres undefined),94.2% (inactive)
12,O=C(NC1CCCCC1)c1ccc(Cl)cc1,115% (inactive)
13,O=C1C=Cc2ccccc2/C1=C/c1[nH]c(=O)[nH]c1O,22.9% (inactive)
14,NC(CO)(CO)c1ccccc1,107% (inactive)
15,Nc1cc(N)ncn1,113% (inactive)
16,S=C(Sc1ccc(Cl)cc1)Sc1ccc(Cl)cc1,90.9% (inactive)
17,CCOc1ccc(C(=O)O)cc1,109% (inactive)
18,COc1cccc(C(=O)NNC(=O)c2cccc3ccccc23)c1,107% (inactive)

# System: EKVX NSCLC
# Assay: as above
# Conditions: 10 µM unless noted
row,SMILES,growth
1,NC(=O)N1CCOCC1,108% (inactive)
2,N#Cc1ccc(OC(=O)Nc2c(Cl)cc(Cl)cc2Cl)cc1,107% (inactive)
3,CCOC(=O)/C(C)=C\c1ccc(OC)c(OC)c1,102% (inactive)
4,O=S(Cc1ccccc1)/C(=C/NC(=S)Nc1ccccc1)c1ccccc1 (centres undefined),102% (inactive)
5,C/C(=N\O)c1ccccn1,107% (inactive)
6,CC(C)NC(=O)OCc1c(COC(=O)NC(C)C)c(-c2ccc(Cl)cc2)n2c1CCC2,76.6% (inactive)
7,CC(=O)NNC(=S)/N=C\C(C(=O)c1ccccc1)=C(/O)c1ccccc1,99.4% (inactive)
8,C=CCS(C)(=O)=O,91.3% (inactive)
9,O=C(NCc1ccccc1)c1cccc([N+](=O)[O-])c1,102% (inactive)
10,c1ccc(-c2ccc3ccccc3c2)cc1,103% (inactive)
11,Cc1ccccc1NC(=O)Oc1ccc(Cl)cc1C(=O)c1ccccc1,96.8% (inactive)
12,CCC(C)c1c(N)n(S(=O)(=O)c2ccc(C)cc2)oc1=O (centres undefined),121% (inactive)
13,O=Cc1c(O)c2ccccc2[nH]c1=O,113% (inactive)
14,COC(=O)c1ccccc1C(=O)c1c(C)cc(C)cc1C,109% (inactive)
15,N=C(N)c1nn(C2OC(CO)C(O)C2O)c2nc[nH]c(=O)c12 (centres undefined),-0.273% (active)
16,COc1cccc(C(=O)O)c1OC,91.9% (inactive)
17,O=C(O)c1cc(I)ccc1O,100% (inactive)
18,CC(=O)NNC(=S)N/C=C/c1c(C)ccc([N+](=O)[O-])c1[N+](=O)[O-],99.3% (inactive)
19,NNc1ncnc2c1ncn2C1OC(CO)C(O)C1O (centres undefined),60.5% (inactive)

row,SMILES,growth
1,C=CCNC(=S)N/C=C(/C(=O)c1ccccc1)c1ccccc1,106% (inactive)
2,Cc1ccc(C2CCCCC2)cc1Br,98.9% (inactive)
3,OCCc1ccc(Cl)cc1,97.9% (inactive)
4,C/C(O)=C(/C=N/C(=S)Nc1ccccc1)C(=O)Nc1ccccc1C,96.6% (inactive)
5,CC1(C)OC(=O)CC1=O,96.8% (inactive)
6,CN(C)CCOC(=O)Nc1ccc(Cc2ccc(NC(=O)OCCN(C)C)cc2)cc1,102% [100 µM] (inactive)
7,O=c1nc(Nc2cccc(Cl)c2)oc2cc(Cl)oc(=O)c12,116% (inactive)
8,OCCNc1ccccc1,111% (inactive)
9,O=C(Oc1ccccc1Cl)c1ccc(Cl)cc1Cl,94.4% (inactive)
10,COc1cc(OC)c2cc(C(=O)c3ccc(C#N)cc3)c(=O)oc2c1,110% (inactive)
11,CC(C)C1CCC(C)C(O)C1 (centres undefined),102% (inactive)
12,O=C(NC1CCCCC1)c1ccc(Cl)cc1,98.5% (inactive)
13,O=C1C=Cc2ccccc2/C1=C/c1[nH]c(=O)[nH]c1O,69.6% (inactive)
14,NC(CO)(CO)c1ccccc1,113% (inactive)
15,Nc1cc(N)ncn1,102% (inactive)
16,S=C(Sc1ccc(Cl)cc1)Sc1ccc(Cl)cc1,49.1% (inactive)
17,CCOc1ccc(C(=O)O)cc1,99.6% (inactive)
18,COc1cccc(C(=O)NNC(=O)c2cccc3ccccc23)c1,106% (inactive)
